TWEAK-Fn14 inh: inhibitors of TWEAK-Fn14 interaction signaling; TWEAK-stimulated Fn14 reporter cells, luciferase luminescence, 8 h; hit rate 2% among 360,000; inhibition, % at 10 µM; in the data active = inhibition above about 50%
MITF TRPM1 inh: MITF TRPM1 promoter inhibition in SK-MEL-5 cells. SK-MEL-5 TRPM1 promoter luciferase, 24 h. inhibition, % at 12.5 µM. hit rate 0.83% among 330,000. AID 488899;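 active = mean inhibition across replicates of 60% or more, whatever share of single replicates reaches that level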
EBV LMP1 NFkB: reduces LMP1-driven NF-kappaB luciferase signal | inhibition, % at 12.5 µM | LMP1-induced NF-kappaB luciferase reporter cells, luminescence | hit rate 0.69% among 350,000; in the data active = inhibition above about 41%;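 also: 0% = neutral control wells and 100% = reference inhibitor control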
TROY NFkB inh: blocks TROY-dependent signaling in reporter cells | Q293 LMP1-TROYcd NF-kB luciferase reporter, 4 h | inhibition, % at 10 µM | hit rate 0.98% among 360,000 | AID 1347056;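 active = compounds whose plate-normalised and pattern-corrected inhibition of the luciferase reporter signal at the single screening dose is 50% or more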
MITF TRPM1 HTS: MITF TRPM1 promoter activation in melanoma cells; SK-MEL-5 TRPM1-promoter luciferase, 24 h; % of positive control, neutral wells = 0; hit rate 0.75% among 300,000; activation, % at 12.5 µM;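 active = mean activation of at least 80% with every replicate also reaching 80%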;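 also: 0% = neutral control wells and 100% = parthenolide positive control wells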
LGR2 inh: inhibitors of bursicon-induced Drosophila LGR2 receptor cAMP signaling; HEK293 LGR2, CRE-luciferase, bursicon-stimulated, 4 h; inhibition, % at 9.99 µM; hit rate 0.35% among 380,000;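 active = drop in luminescence signal, shown as inhibition above about 50% in the replicate tests, limit read from the data, passing the limit was not always enough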;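 also: agonist challenge used bursicon conditioned medium at about half maximal strength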
Active calls of the source: *; nt = no result given. Only some compounds are listed: those with a hit (about 3% of all), similar ones and a draw of the others.

SMILES	TWEAK-Fn14 inh	MITF TRPM1 inh	EBV LMP1 NFkB	TROY NFkB inh	MITF TRPM1 HTS	LGR2 inh
O=C(C1CC(=O)N(c2ccc3c(c2)OCCO3)C1)N1CCN(Cc2ccccc2F)CC1 (stereo unspecified)	1	-3	70*	7	2	-35
Cc1cc(C)c2cc3c(N)c(C(=O)N4CCOCC4)sc3nc2c1	-3	-49	-27	-19	47	-24
Cn1cc(CCNC(=O)c2ccc3nc(Cc4ccccc4F)oc3c2)cn1	-27	-121	-20	-40	125*	-89
CCOc1ccc(S(=O)(=O)N2CCC(C(=O)NCCc3ccc(S(N)(=O)=O)cc3)CC2)cc1	6	5	49*	10	-5	-7
CCCNC(=O)N(C)C[C@H]1Oc2ncc(-c3ccncc3)cc2C(=O)N([C@H](C)CO)C[C@H]1C	nt	nt	nt	nt	nt	-24
Cc1ccc(-c2cc(C(=O)NCc3ccco3)no2)cc1	7	-106	-26	-14	98*	9
CN1c2ccc(-c3cccc(F)c3)cc2[C@@H]2[C@@H](CCN2C(=O)c2cccc(F)c2)[C@@H]1CO	nt	nt	nt	nt	nt	-1
CC(=O)c1c(OC(=O)c2ccc(C)cc2)c2ccccc2n1C	33	5	4	17	-8	21
O=C(c1ccccc1F)N1CCN(c2ccc([N+](=O)[O-])c3ncccc23)CC1	0	25	2	1	-25	-8
